Here are results for 28 compounds from PubChem BioAssay.

This assay is described as follows: binders of probe aFGF2 on microarray, primary screen, stem cell growth factor project, biochemical, small-molecule microarray, fluorescence 635/667 (AID 1067).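 Also: measures binding of biotinylated aFGF2 protein to printed compounds on slides; z-score merges feature fluorescence and signal-to-noise across triplicate slides.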 The note with it: higher = more signal.
`COCCOC(=O)N1C(=O)[C@@]2(c3cc(C#CCC(C(=O)OC)C(=O)OC)ccc31)[C@H](c1ccccc1OCCO)N1[C@H](c3ccccc3)[C@H](c3ccccc3)OC(=O)[C@H]1[C@@H]2C(N)=O` yielded a composite z-score of 0.0495. In turn, `CC(C)NC(=O)[C@@H]1c2ccccc2C(=O)N(Cc2ccccc2Cl)[C@H]1c1ccc(CO)cc1` showed a composite z-score of -0.145. `COc1ccc(CCNC(=O)[C@@]2(c3ccc([N+](=O)[O-])cc3)CC(=O)N(CC34CC5CC(CC(C5)C3)C4)[C@@H]2c2ccc(CO)cc2)cc1` came in with a composite z-score of -0.0039. The value for `COc1ccc(CCNC(=O)[C@@H]2c3ccccc3C(=O)N(Cc3ccc(OC(F)(F)F)cc3)[C@H]2c2ccc(CO)cc2)cc1` was -0.0937; that for `CCOC(=O)[C@H]1C[C@H]2O[C@@]23C[C@H]1C(=O)N1CCCC1[C@@H]3O[Si](C)(C)C(C)(C)C` (stereo partly drawn) was -0.104.

`Cc1cc(C)cc(N2C(=O)CS(=O)(=O)C2c2cccc([N+](=O)[O-])c2)c1` (stereo not drawn) showed a composite z-score of 0.245. `O=C(CS)NCCCCCCNC(=O)[C@H]1C[C@H]2C(=O)N3CCC[C@H]3C(=O)N2[C@H]1c1cccc(OCCO)c1` had a composite z-score of -0.0802. In the case of `C=CC(COC(C)=O)NS(=O)(=O)c1ccc(Br)cc1` (stereo not drawn), the composite z-score was -0.105. The value for `CCCC[C@H]1OB(O)C[C@H]2C1=C(C)C[C@H]1C(=O)N(Cc3ccccc3)C(=O)[C@H]12` was 0.0171. To `O=C1OCCC/C=C\[C@H]2OC34C=CCN(Cn5nnc6ccccc65)C(=O)[C@H]3N(CCCCCO)C(=O)[C@@H]4C12` (stereo partly drawn) belongs -0.145; to `CC(C)C[C@@H]1NC(=O)[C@@H]2C[C@H](C(=O)NCCCCCC[N+](C)(C)C)[C@H](c3ccc(O)cc3)N2C1=O`, -0.112.

In turn, `CC(C)C[C@@H]1NC(=O)[C@H]2C[C@@H](C(=O)NCCCCCCNC(=O)CS)[C@@H](c3cccc(OCCO)c3)N2C1=O` registered a composite z-score of -0.0493.

Consider `CCOC(=O)C1=CCC(c2ccc([N+](=O)[O-])cc2)N(S(=O)(=O)c2ccc(C)cc2)C1` (stereo not drawn), for which the composite z-score is -0.0878. As for `CN(C)CCCNC(=O)[C@@]1(Cc2ccccc2I)c2ccccc2C(=O)N(Cc2ccccc2C(F)(F)F)[C@H]1c1ccc(CO)cc1`, the composite z-score was -0.22. The value for `O=C1OCC=C[C@H]2OC34C=CCN(c5ccc6ccccc6c5)C(=O)[C@H]3N(CCCO)C(=O)[C@@H]4[C@@H]12` (stereo partly drawn) was -0.102; that for `CC(=O)NCCCC[C@@H]1NC(=O)[C@H]2C[C@@H](C(=O)NCCCCCC[N+](C)(C)C)[C@@H](c3cccc(OCCO)c3)N2C1=O` was -0.0894; that for `C=CCOC(=O)[C@@H]1[C@H]2C(=O)O[C@H](c3ccccc3)[C@H](c3ccccc3)N2[C@H](c2ccc(OCCOC(=O)[C@@H]3C[C@@H]4C(=O)NCC(=O)N4[C@@H]3c3cccc(OCCO)c3)cc2)[C@@]12C(=O)Nc1ccc(I)cc12` was -0.119. The value for `CC(C)OC(=O)CC(=O)CC(O)c1ccc(C#N)cc1` (stereo not drawn) was 0.0798. To `C=CCNC(=O)[C@H]1[C@@H]2C(=O)O[C@@H](c3ccccc3)[C@@H](c3ccccc3)N2[C@@H](c2ccc(O)cc2)[C@]12C(=O)N(C(=O)OCCOC)c1ccc(C#CCCO)cc12` belongs -0.154; to `C=CC[C@@]1(C(=O)O)N=C(c2ccc(OCCCO)cc2)O[C@@H]1c1ccccc1N=[N+]=[N-]`, -0.0112.

`CC(=O)NCCCC[C@@H]1NC(=O)[C@@H]2C[C@H](C(=O)NCCCCN(C)C)[C@H](c3ccc(O)cc3)N2C1=O` had a composite z-score of -0.168. Take `CCOC(=O)C1=C[C@@H](CC)N(S(=O)(=O)c2ccc(C)cc2)[C@H]1c1ccccc1`: the composite z-score came out at 0.0603. `Cc1ccc([C@H]2[C@H](C(=O)O)[C@H](Sc3ccccc3)[C@@H](C(C)C)N2S(=O)(=O)c2ccc(C)cc2)cc1` gave a composite z-score of 0.167.

`COCCOC(=O)N1C(=O)[C@@]2(c3cc(C#CCNC(N)=O)ccc31)[C@H](c1ccc(OCCO)cc1)N1[C@H](c3ccccc3)[C@H](c3ccccc3)OC(=O)[C@H]1[C@@H]2C(=O)N1CCc2cc(OC)c(OC)cc2C1` gave a composite z-score of -0.051. The value for `C=C[C@@H](COC(C)=O)N(Cc1ccc([N+](=O)[O-])cc1)S(=O)(=O)c1ccc(Br)cc1` was 0.0258; that for `CCCCC(CC)C(O)C1C=CC2C(=O)N(c3ccccc3)C(=O)C2N1Nc1ccccc1` (stereo not drawn) was 0.0472. The value for `COC(=O)C[C@H]1O[C@]2(C(=O)N(Cc3ccccc3)c3ccc(NC(C)=O)cc32)[C@@H](C)[C@@H]1[Si](C)(C)c1ccc(OC)cc1` was -0.0543; that for `COCCOC(=O)N1C(=O)[C@@]2(c3ccccc31)[C@H](C(=O)NC[C@H](O)c1ccccc1)[C@H]1C(=O)O[C@H](c3ccccc3)[C@H](c3ccccc3)N1[C@@H]2c1ccc(OCCO)cc1` was -0.113.
